# Measurements as given in PMC8384837, “Expanding the binding specificity for RNA recognition by a PUF domain”.
# Legend:
# Test in all cases: yeast three-hybrid, YBZ-1, SC-Leu-His + 0.5 mM 3-AT, 4 days
# Details in all cases: tags: N-Gal4 AD-HA kept; label: inside an RPR1-promoter hybrid RNA with tandem MS2 sites; ssRNA
# PUM1 PUF domain R5-SMS = PUM1 PUF domain R5-SMS (Homo sapiens, UniProt Q14671 828-1176, C1007S;R1008M;Q1011S)
# How it was run: (§1)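 The interaction score is the log change in how often each variant appears, from input to selection. Frequencies came from PCR-amplified, Illumina-sequenced repeat regions of Pumilio-1 PUF domain libraries grown in strain YBZ-1 (LexA–MS2 coat fusion, HIS3 reporter) alongside matching RNA elements. Input plates were SC-Leu and selection plates were SC-Leu-His + 0.5 mM 3-AT, each for four days, and the log2 calculation used a pseudocount of 1 where a variant was absent.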
# PUM1 PUF domain R5-RFV = PUM1 PUF domain R5-RFV (Homo sapiens, UniProt Q14671 828-1176, C1007R;R1008F;Q1011V)
# How it was run: as §1
# PUM1 PUF domain R5-NQR = PUM1 PUF domain R5-NQR (Homo sapiens, UniProt Q14671 828-1176, C1007N;R1008Q;Q1011R)
# How it was run: as §1
# PUM1 PUF domain R5-FNL = PUM1 PUF domain R5-FNL (Homo sapiens, UniProt Q14671 828-1176, C1007F;R1008N;Q1011L)
# How it was run: as §1
# PUM1 PUF domain R3-SRR = PUM1 PUF domain R3-SRR (Homo sapiens, UniProt Q14671 828-1176, C935S;Q939R)
# How it was run: as §1
# PUM1 PUF domain R1-RKQ = PUM1 PUF domain R1-RKQ (Homo sapiens, UniProt Q14671 828-1176, S863R;R864K)
# How it was run: as §1
# PUM1 PUF domain R7-ASR = PUM1 PUF domain R7-ASR (Homo sapiens, UniProt Q14671 828-1176, S1079A;N1080S;E1083R)
# How it was run: as §1
# PUM1 PUF domain R8-RRA = PUM1 PUF domain R8-RRA (Homo sapiens, UniProt Q14671 828-1176, N1122R;Y1123R;Q1126A)
# How it was run: as §1
# PUM1 PUF domain R8-FYH = PUM1 PUF domain R8-FYH (Homo sapiens, UniProt Q14671 828-1176, N1122F;Q1126H)
# How it was run: as §1
# PUM1 PUF domain R8-RHV = PUM1 PUF domain R8-RHV (Homo sapiens, UniProt Q14671 828-1176, N1122R;Y1123H;Q1126V)
# How it was run: as §1
# PUM1 PUF domain R5-KQR = PUM1 PUF domain R5-KQR (Homo sapiens, UniProt Q14671 828-1176, C1007K;R1008Q;Q1011R)
# How it was run: as §1
# PUM1 PUF domain R6-RPG = target: T1, PUM1 PUF domain R6-RPG (Homo sapiens, UniProt Q14671 828-1176, N1043R;Y1044P;Q1047G)
# T1 sequence: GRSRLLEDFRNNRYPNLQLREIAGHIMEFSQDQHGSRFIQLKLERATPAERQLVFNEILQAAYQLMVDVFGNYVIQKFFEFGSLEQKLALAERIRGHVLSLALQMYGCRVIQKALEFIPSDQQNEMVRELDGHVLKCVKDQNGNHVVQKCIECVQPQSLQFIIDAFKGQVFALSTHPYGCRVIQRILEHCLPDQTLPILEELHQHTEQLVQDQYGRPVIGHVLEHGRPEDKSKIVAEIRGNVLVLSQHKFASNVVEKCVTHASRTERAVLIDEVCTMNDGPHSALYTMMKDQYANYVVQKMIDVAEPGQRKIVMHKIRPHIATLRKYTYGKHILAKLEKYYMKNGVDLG
# How it was run: as §1
# PUM1 PUF domain R3-TYF = PUM1 PUF domain R3-TYF (Homo sapiens, UniProt Q14671 828-1176, C935T;R936Y;Q939F)
# How it was run: as §1
# PUM1 PUF domain R4-NNA = PUM1 PUF domain R4-NNA (Homo sapiens, UniProt Q14671 828-1176, H972N;Q975A)
# How it was run: as §1
# PUM1 PUF domain R5-EYR = PUM1 PUF domain R5-EYR (Homo sapiens, UniProt Q14671 828-1176, C1007E;R1008Y;Q1011R)
# How it was run: as §1
# PUM1 PUF domain R3-MWH = PUM1 PUF domain R3-MWH (Homo sapiens, UniProt Q14671 828-1176, C935M;R936W;Q939H)
# How it was run: as §1
# PUM1 PUF domain R4-CPV = PUM1 PUF domain R4-CPV (Homo sapiens, UniProt Q14671 828-1176, N971C;H972P;Q975V)
# How it was run: as §1
sequence,measurement,setting,value
GGCUAGAACUAGUGGAUCCCCCGGCGCCCGGCGGCUCGAGCCCGGGUAAGUGUGAAUAGUCUGCAUGCCGCCGGGCGCCAUGCCUGCAGGUCGACUCUAGAAAACAUG,binding signal,PUM1 PUF domain R5-SMS,2.69 log2 enrichment (interaction score)
same,binding signal,PUM1 PUF domain R5-RFV,1.88 log2 enrichment (interaction score)
GGCUAGAACUAGUGGAUCCCCCGGCGCCCGGCGGCUCGAGCCCGGGUAAGUGUUAAUAGUCUGCAUGCCGCCGGGCGCCAUGCCUGCAGGUCGACUCUAGAAAACAUG,binding signal,PUM1 PUF domain R5-SMS,0.83 log2 enrichment (interaction score)
same,binding signal,PUM1 PUF domain R5-NQR,4.88 log2 enrichment (interaction score)
same,binding signal,PUM1 PUF domain R5-FNL,3.47 log2 enrichment (interaction score)
same,binding signal,PUM1 PUF domain R5-RFV,4.04 log2 enrichment (interaction score)
GGCUAGAACUAGUGGAUCCCCCGGCGCCCGGCGGCUCGAGCCCGGGUAAGUGUAAGUAGUCUGCAUGCCGCCGGGCGCCAUGCCUGCAGGUCGACUCUAGAAAACAUG,binding signal,PUM1 PUF domain R3-SRR,2.24 log2 enrichment (interaction score)
GGCUAGAACUAGUGGAUCCCCCGGCGCCCGGCGGCUCGAGCCCGGGUAAGUGUAAAUGGUCUGCAUGCCGCCGGGCGCCAUGCCUGCAGGUCGACUCUAGAAAACAUG,binding signal,PUM1 PUF domain R1-RKQ,2.35 log2 enrichment (interaction score)
GGCUAGAACUAGUGGAUCCCCCGGCGCCCGGCGGCUCGAGCCCGGGUAAGUUUAAAUAGUCUGCAUGCCGCCGGGCGCCAUGCCUGCAGGUCGACUCUAGAAAACAUG,binding signal,PUM1 PUF domain R7-ASR,2.25 log2 enrichment (interaction score)
GGCUAGAACUAGUGGAUCCCCCGGCGCCCGGCGGCUCGAGCCCGGGUAAGCGUAAAUAGUCUGCAUGCCGCCGGGCGCCAUGCCUGCAGGUCGACUCUAGAAAACAUG,binding signal,PUM1 PUF domain R8-RRA,3.15 log2 enrichment (interaction score)
same,binding signal,PUM1 PUF domain R8-FYH,2.85 log2 enrichment (interaction score)
same,binding signal,PUM1 PUF domain R8-RHV,5.23 log2 enrichment (interaction score)
GGCUAGAACUAGUGGAUCCCCCGGCGCCCGGCGGCUCGAGCCCGGGUAAGUGUAAAUAGUCUGCAUGCCGCCGGGCGCCAUGCCUGCAGGUCGACUCUAGAAAACAUG,binding signal,PUM1 PUF domain R8-RRA,1.42 log2 enrichment (interaction score)
same,binding signal,PUM1 PUF domain R5-KQR,0.64 log2 enrichment (interaction score)
same,binding signal,PUM1 PUF domain R6-RPG,3.6 log2 enrichment (interaction score)
same,binding signal,PUM1 PUF domain R8-RHV,3.99 log2 enrichment (interaction score)
same,binding signal,PUM1 PUF domain R3-TYF,6.49 log2 enrichment (interaction score)
same,binding signal,PUM1 PUF domain R5-RFV,2.29 log2 enrichment (interaction score)
same,binding signal,PUM1 PUF domain R4-NNA,2.12 log2 enrichment (interaction score)
same,binding signal,PUM1 PUF domain R5-EYR,5.2 log2 enrichment (interaction score)
same,binding signal,PUM1 PUF domain R3-MWH,2.6 log2 enrichment (interaction score)
same,binding signal,PUM1 PUF domain R3-SRR,0.87 log2 enrichment (interaction score)
same,binding signal,PUM1 PUF domain R4-CPV,1.1 log2 enrichment (interaction score)
